High-throughput results (PubChem BioAssay)
HSF1 inhib: HSF1 inhibition | NIH3T3-HGL HSE-luciferase, MG132-induced, luminescence 8 h; stronger effect = lower value | activity change, negative = inhibition, % at 7.5 µM (by protocol) | 0.77% of 300,000 active | AID 2098;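 active means more than half of replicate wells show activity change below -50%, luminescence cut by over half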;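 further: luciferase reports HSF-1 transcriptional activity via heat shock element; 0% = median of DMSO wells and -100% = zero luminescence signal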
Dyrk1A ADPGlo: blocks rat Dyrk1A kinase activity. Q63470. ADP-Glo luminescence, NFATc1 peptide. inhibition, % at 12.5 µM. 0.43% of 310,000 active; in the data active means inhibition above about 50%;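 further: plate controls were vehicle with enzyme for no effect and no enzyme for full effect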
aDG glyco up: increases alpha dystroglycan glycosylation | Pro5-aDG cells, alpha-DG glycosylation AlphaScreen (IIH6); 0% Pro5, 100% B10-LARGE cell signal | activation, % at 10 µM | 0.22% of 360,000 active;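 active means activation of at least 8% versus controls, or a plate z-score of at least 8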;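 further: Pro5 are CHO cells carrying HIG-tagged alpha-DG that lacks glycosylation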
HSF1 activator: increases HSF-1 driven luciferase reporter signal; NIH3T3-HGL HSF-1 luciferase reporter, MG132, 8 h; 100% = twice DMSO control signal; AID 504408; 1.7% of 300,000 active; activation, % at 9 µM;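 active means mean replicate activation of at least 50% with a set share of replicates each reaching 50%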;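 further: 0% = median of the neutral control wells and 100% = twice that signal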
NPR2 activator: GC-B (human) receptor activation; HEK293-GC-B cells, CNP EC30, cGMP TR-FRET; 0% at EC30 CNP, 100% saturating CNP; activation, % at 10 µM; 0.11% of 370,000 active;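 active means activation at 10 µM reaching about 35% in either raw or pattern-adjusted values, limit read from the data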
GC-A act: GC-A (human) enzyme activation; HEK293 GC-A cells, cGMP TR-FRET, EC30 ANP; 0% at EC30 ANP, 100% saturating ANP; activation, % at 10 µM; 0.14% of 370,000 active; AID 1671463; in the data active means activation above about 40%
aDG conf: confirmation of alpha dystroglycan glycosylation activators; shares compounds with aDG glyco up; Pro5-aDG cells, alpha-DG glycosylation, IIH6 AlphaLISA; scaled to LARGE-overexpressing B10 cells as 100%; activation, % at 10 µM (by protocol); 17% of 600 active; AID 651671;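 active means activation of at least 7% in one or more replicates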;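 further: cells exposed to compound for two days before detection; 0% = DMSO-treated Pro5 cells and 100% = DMSO-treated B10-LARGE cells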
* hit, by the source's call; / = no result shown. The list is not random: actives were taken first. Their share in the collection is about 2.5%.

SMILES	HSF1 inhib	Dyrk1A ADPGlo	aDG glyco up	HSF1 activator	NPR2 activator	GC-A act	aDG conf
CC1CCCN(S(=O)(=O)c2ccc(C(=O)Nc3sc4c(c3C(N)=O)CCN(C)C4)cc2)C1 (stereo unspecified)	1	3	48*	-4	-2	-2	3.7*
CC(C)(C)OC(=O)NNC(=S)NC1CCCCC1	6	3	0	15	0	1	/
CC(CCc1ccccc1)NC(=O)c1ccco1 (stereo unspecified)	2	9	1	22	-5	1	/
Cc1ccc(CSc2ncn(-c3ccccc3)n2)cc1	22	7	0	22	-3	-11	/
CNc1c(N=Cc2cccnc2)c(=O)n(C)c(=O)n1C	-5	0	0	-6	3	-4	/
CCn1c(Cc2ccccc2)nnc1SCC(=O)Nc1cc(C)on1	3	6	44*	4	-1	2	-1
S=C(Nc1cccc(Cl)c1)OC1CCC12CCC(c1ccccc1)CC2 (stereo unspecified)	/	/	/	/	-1	4	/
Clc1ccc(-c2csc(N3CCc4ccccc4C3)n2)cc1	7	-2	0	2	1	-2	/
COc1ccccc1CCC(=O)OCC(=O)c1c(N)n(CC(C)C)c(=O)n(C)c1=O	-9	2	6.5*	-10	1	2	-1
c1ccc2c(N3CCCCCC3)nc(-c3ccncc3)nc2c1	-4	23	7.0*	-5	-10	0	0
O=C(Nc1ccc(Cl)cc1)N1CCCN(Cc2ccc(F)cc2)C1	-2	4	7.8*	8	-8	-16	1
CCC1CCCCN1C(=S)Nc1cccc(S(=O)(=O)N(C)C)c1 (stereo unspecified)	2	-2	-1	25	5	-2	/
COc1cc(NC(=O)c2c(F)c(F)c(F)c(F)c2F)c(OC)cc1Cl	-6	-6	7.7*	-18	-20	-19	0
O=C(COC(=O)/C=C/c1cccc(F)c1)Nc1ccccc1	4	-1	0	4	0	0	/
CCn1cc(C(=O)N2CCCC(C(=O)c3ccc4ccccc4c3)C2)cn1 (stereo unspecified)	8	21	5.5*	16	7	0	-1
Cc1ccc(N(CC(=O)Nc2cc(C)cc(C)c2)S(=O)(=O)c2c(C)noc2C)cc1	-3	-1	7.6*	-17	-3	-4	1
c1ccc(CSc2ccc(-c3ccccn3)nn2)nc1	20	/	0	41	3	3	/
O=C(O)c1ccc(CSc2nnc(-c3ccccc3Br)o2)cc1	2	/	0	3	0	4	/
O=C(COc1ccc(-c2ccccc2)cc1)NNC(=O)Nc1ccccc1	/	/	17*	/	-4	4	1
CC1CCCN(Cc2c(C(=O)N3CCc4ccccc4C3)nc3ccc(Cl)cn23)C1 (stereo unspecified)	1	1	0	-2	1	-7	/
CCCCOCCCNC(=O)/C=C/c1ccccc1Cl	-1	9	0	-18	1	-2	/
